Inconclusive results are not listed. Activity calls are given as the source filed them. How the source made its calls: active means hit-call score of the fitted dose curve at least 0.9, where 1 is the maximum; inconclusive means response in the unintended direction; inactive means score below 0.9.

Chain of Glyceraldehyde-3-phosphate dehydrogenase (Homo sapiens) (P04406 whole entry, looked up): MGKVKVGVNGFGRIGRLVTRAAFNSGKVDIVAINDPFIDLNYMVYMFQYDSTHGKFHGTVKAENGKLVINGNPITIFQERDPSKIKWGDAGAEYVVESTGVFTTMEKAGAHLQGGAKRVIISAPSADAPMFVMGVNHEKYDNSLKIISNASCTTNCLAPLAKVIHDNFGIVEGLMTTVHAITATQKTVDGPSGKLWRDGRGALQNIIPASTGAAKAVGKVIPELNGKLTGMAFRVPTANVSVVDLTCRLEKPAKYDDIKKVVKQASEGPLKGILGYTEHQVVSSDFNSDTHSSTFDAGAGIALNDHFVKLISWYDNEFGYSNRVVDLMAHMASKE

Read-out in the experiment: Glyceraldehyde-3-phosphate dehydrogenase (Homo sapiens) (UniProt P04406)
The experiment can be described thus: CLD_GAPDH_24hr: CellzDirect (CLD) Gene Expression Assay for Baseline Control (Glyceraldehyde 3-phosphate dehydrogenase) at 24 hours (AID 2283692). The protocol: CLD_24hr is a cell-based, multiplexed-readout assay that uses hepatocyte, a human liver primary cell, with measurements taken at 24 hours after chemical dosing in a 96-well plate.CLD_GAPDH_24hr is one of 16 assay component(s) measured or calculated from the CLD_24hr assay. It is designed to make measurements of mRNA induction, a form of inducible reporter, as detected with chemiluminescence signals by Quantitative Nuclease Protection Assay (qNPA) technology.Data from the assay component CLD_GAPDH_24hr was analyzed at the endpoint, CLD_GAPDH_24hr, in the positive analysis fitting direction relative to DMSO as the negative control and baseline of activity. Using a type of inducible reporter, gain-of-signal activity can be used to understand changes in the reporter gene as they relate to the gene GAPDH. Furthermore, this assay endpoint can be referred to as a secondary readout, because this assay has produced multiple assay endpoints where this one serves a background control function. To generalize the intended target to other relatable targets, this assay endpoint is annotated to the background measurement intended target family, where subfamily is baseline control.
Human hepatocyte cultures were treated daily for two consecutive days with fresh dosing solutions containing appropriate concentrations of the 320 ToxCast chemicals (chemical identities were blinded to CellzDirect and other ToxCast collaborators), vehicle control (0.2% DMSO), and positive control inducers as summarized in Table 1. Due to the large number of treatment groups and chemicals examined, the ToxCast chemicals were divided into two groups (spanning two independent cultures of hepatocytes from separate donor preparations (Hu778: ToxCast plates 1 and 2; Hu776: ToxCast plates 3 and 4). Each preparation of human hepatocyte cultures was treated with respective vehicle control, medium only control, set of six positive controls/reference chemicals for the five hepatic receptor pathways, and a subset of eight of the ToxCast chemicals (indoxacarb, pyrithiobac-sodium, norflurazon, cyhalofop-butyl, methomyl, thiram, acetochlor, and propiconazole). These replicate data, coupled with internal replicates designed within the blinded ToxCast chemical library, provided additional data to evaluate interindividual differences between hepatocyte preparations and their potential impact on chemical profiles.Cell morphology and integrity were evaluated using phase-contrast microscopy as an indicator of hepatocyte cell health (Tyson & Green, 1987). Cultures for each treatment group (i.e., media, vehicle [0.2% DMSO], positive control inducers [multiple concentrations], and the ToxCast chemicals [multiple concentrations]) were observed and cell morphology was assessed relative to vehicle control cultures at each harvest time point (0, 6, 24, or 48 h). […] Images were evaluated at the conclusion of the study to assess changes in cell integrity and account for the effects of chemical exposure on uncharacteristic changes in concentration-dependent gene expression profiles. The results from these determinations of apparent cytotoxicity were annotated (yes/no) alongside the corresponding qNPA data for reference.At the conclusion of each treatment period, hepatocyte cultures (96-well) were washed with 1 volume of HBSS, lysed by addition of 25 ul ArrayPlate lysis buffer (HTG, Tucson, AZ), and 70 ul/well of Denaturation Oil, denatured by incubation at 95C for 10 min, and frozen at approximately -70C until analysis by nuclease protection assay (qNPA) (Roberts et al., 2007). For qNPA analysis, cell lysates were thawed at 50C for approximately 30 min, qNPA probes were added, and samples were incubated at 95C for 10 min to begin the detection process by denaturing the target RNA, dissociating the duplexes and secondary structure hybridization. At the conclusion of the hybridization period, S1 nuclease reagent was added to each sample to digest all nonprotected nucleotides at 50C for 60-90 min. […]
Turning to `CCC(C)OC(=O)N1CCCCC1CCO` (configuration not stated), the call was inactive.

For the compound `CCCN(CCC)C(=O)SCC`, the compound was classed as inactive.

`CCCOC(=O)NCCCN(C)C`: the call was inactive.

`CCNc1nc(N)nc(Cl)n1`: the call was inactive.

Consider `N#CSCSc1nc2ccccc2s1`, for which the compound was classed as inactive.

Take `C#CCOC(=O)[C@@H](C)Oc1ccc(Oc2ncc(Cl)cc2F)cc1`: the compound was called inactive.

On to `CCCCC(CC)COC(=O)c1ccccc1C(=O)O` (configuration not stated), for which the result was inactive.

As to `Oc1ccc(C(c2ccc(O)cc2)C(Cl)(Cl)Cl)cc1`, the compound was called inactive.

As to `CSC(=O)c1cccc2nnsc12`, the call was inactive.

Regarding `CCCCCOC(=O)COc1cc(N2C(=O)C3=C(CCCC3)C2=O)c(F)cc1Cl`, the call was inactive.

Regarding `S=C(S)NCCNC(=S)S.[Mn+2].[S-]C([S-])=NCCN=C([S-])[S-].[Zn+2]`, the call was inactive.

`CCC(O)=C1C(=O)CC(C(=O)O)CC1=O` (configuration not stated): the compound was called inactive.

Consider `CCCOC(=O)c1ccc(C(=O)OCCC)nc1`, for which the call was inactive.

As to `CCOC(=O)[C@H](C)Oc1ccc(Oc2nc3ccc(Cl)cc3o2)cc1`, the outcome was inactive.

For `COC(=O)c1ccccc1S(=O)(=O)NC(=O)Nc1nc(OC(F)F)cc(OC(F)F)n1`, the compound was called inactive.

On to `COC(=O)c1ccccc1C(=O)O`, for which the result was inactive.

Take `CCSC(=O)N(CC(C)C)CC(C)C`: the compound was called inactive.

With `S=C([S-])NCCNC(=S)[S-].[Mn+2]`, the call was inactive.

As for `OB(O)O`, the call was inactive.

`CCCCOC(=O)[C@@H](C)Oc1ccc(Oc2ccc(C(F)(F)F)cn2)cc1`: the compound was called inactive.

Consider `CCCCCCC(C)OC(=O)COc1nc(F)c(Cl)c(N)c1Cl` (configuration not stated), for which the compound was called inactive.

For `CC(C)(C)[C@@H](O)[C@@H](Cc1ccc(Cl)cc1)n1cncn1`, the call was inactive.

Regarding `COCCO`, the outcome was inactive.

Take `CCOC(=O)COc1cc(-n2ncc(C(F)(F)F)c(C)c2=O)c(F)cc1Cl`: the compound was classed as inactive.

In the case of `CC1(C)C(C=C(Cl)Cl)C1C(=O)OCc1cccc(Oc2ccccc2)c1` (configuration not stated), the compound was classed as inactive.

As to `COC(=O)c1c(Cl)nn(C)c1S(=O)(=O)NC(=O)Nc1nc(OC)cc(OC)n1`, the outcome was inactive.

In the case of `COC(=O)c1cccc(C)c1S(=O)(=O)NC(=O)Nc1nc(OCC(F)(F)F)nc(N(C)C)n1`, the call was inactive.

The values are drawn from PubChem BioAssay (EPA / NIEHS).
